“And” between values parts separate entries of the source, which are not always exact repeats. Equal values may be shown once. Results filed as inconclusive are left out. The source made the active and inactive calls. The calls were made as follows, unless noted: active = hit-call score of the fitted dose curve at least 0.9, where 1 is the maximum; inactive = score below 0.9.
Key:
[1] = CCTE_Mundy_HCI_Cortical_Synap_Neur_Matur_NeuriteCount: CCTE's Synaptogenesis and Neurite Maturation Assay in rat cortical cells for Neurite Count, Mundy Lab (AID 2284222);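 as to outcome: exposure from day 7 to day 12 in vitro with readout at day 12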
Outline: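 Rat primary cortical cells; AraC added at DIV 5, chemicals dosed with media change at DIV 7 through DIV 12. MAP2/synaptophysin/Hoechst immunostaining, high-content imaging of neurite number; fitted relative to DMSO.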

[2] = CCTE_Mundy_HCI_Cortical_Synap_Neur_Matur_CellBodySpotCount: CCTE's Synaptogenesis and Neurite Maturation Assay in rat cortical cells for Cell Body Spot Count, Mundy Lab (AID 2284223)
Outline: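 Chemicals were applied to AraC-treated rat primary cortical cells at DIV 7 and measured at DIV 12. Fixed cells were labelled for MAP2, synaptophysin and nuclei, and high-content imaging gave cell body synaptophysin spot counts per neuron relative to DMSO.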

[3] = BSK_BT_PBMCCytotoxicity: PBMC Cytotoxicity Assessment in the BioMAP Diversity Plus: BT Assay (AID 2284225); details: primary human B cells with PBMC;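 also: PBMC viability measured by Alamar Blue dye reduction fluorescence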
Description: BSK_BT is a cell-based, multiplexed-readout assay that uses B cell and peripheral blood mononuclear cells, a human vascular primary cell co-culture, with measurements taken at 24 hours after chemical dosing in a microplate: 96-well plate.BSK_BT_PBMCCytotoxicity is an assay component measured in the BSK_BT assay. It measures dehydrogenase activity, a form of viability reporter, as detected with fluorescence intensity signals by Alamar Blue Reduction technology.Data from the assay component BSK_BT_PBMCCytotoxicity was analyzed at the endpoint, BSK_BT_PBMCCytotoxicity, in the positive analysis fitting direction relative to DMSO as the negative control and baseline of activity. […]
The levels of cell surface (or secreted, indicated by the prefix "s") biomarker endpoints were measured by ELISA. Overt cytotoxicity to cells in confluent adherent cultures (all systems other than the BT system) was assessed by measuring total protein levels using sulforhodamine B (SRB) staining in parallel cultures at the time of biomarker measurements, indicated as SRB endpoints. For proliferation assays for adherent cell types, individual cell types are cultured at sub-confluence and relative cell numbers quantified by SRB staining at time points optimized for each system (48 h: 3C and CASM3C systems; 72 h: BT and HDF3CGF systems; 96 h: SAg system). […] Plates were read after 6 h.

[4] = read-out: Secreted IgG (sIgG), gene 3500; assay: BSK_BT_sIgG: BioMAP Diversity Plus: BT Assay for Secreted IgG (sIgG) Biomarker Activity (AID 2284226); details: primary human B cells with PBMC
Outline: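 ELISA quantitation of secreted IgG from human B cells co-cultured with PBMC, sampled 24 h post-dosing. Values fitted relative to DMSO vehicle as baseline, positive fitting direction.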

[5] = BSK_BT_Bcell_Proliferation: Viability Assessment in the BioMAP Diversity Plus: BT Assay for B cell Proliferation (AID 2284227); details: primary human B cells with PBMC
Outline: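 Human B cells co-cultured with PBMC were dosed with test chemicals and relative cell number was quantified by SRB staining at 72 h. Cells were fixed in 10% TCA, stained with 0.1% SRB and read at 560 nm. Activity was fitted in the positive direction against DMSO.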

[6] = read-out: Interleukin 6 (IL6), IL6 (gene 3569); assay: BSK_BT_xIL6: BioMAP Diversity Plus: BT Assay for Interleukin 6 (IL6) Biomarker Activity (AID 2284228); details: primary human B cells with PBMC
Outline: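 IL-6 secretion measured (Luminex xMAP) in human primary B cell + PBMC co-culture at 24 h of chemical exposure; DMSO served as negative control and activity baseline, with curves fitted for increase.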

[7] = read-out: Interleukin 17A (IL17A), IL17A (gene 3605); assay: BSK_BT_xIL17A: BioMAP Diversity Plus: BT Assay for Interleukin 17A (IL17A) Biomarker Activity (AID 2284229); details: primary human B cells with PBMC
Description: BSK_BT is a cell-based, multiplexed-readout assay that uses B cell and peripheral blood mononuclear cells, a human vascular primary cell co-culture, with measurements taken at 24 hours after chemical dosing in a microplate: 96-well plate.BSK_BT_xIL17A is an assay component measured in the BSK_BT assay. It measures secreted IL-17A related to regulation of gene expression using LumineX xMAP technology.Data from the assay component BSK_BT_xIL17A was analyzed at the endpoint, BSK_BT_xIL17A, in the positive analysis fitting direction relative to DMSO as the negative control and baseline of activity. Using a type of cytokine quantitation reporter, gain or loss-of-signal activity can be used to understand protein changes. […]
The levels of cell surface (or secreted, indicated by the prefix "s") biomarker endpoints were measured by ELISA. Overt cytotoxicity to cells in confluent adherent cultures (all systems other than the BT system) was assessed by measuring total protein levels using sulforhodamine B (SRB) staining in parallel cultures at the time of biomarker measurements, indicated as SRB endpoints. For proliferation assays for adherent cell types, individual cell types are cultured at sub-confluence and relative cell numbers quantified by SRB staining at time points optimized for each system (48 h: 3C and CASM3C systems; 72 h: BT and HDF3CGF systems; 96 h: SAg system). […]

[8] = read-out: Tumor necrosis factor (Homo sapiens) (UniProt P01375); assay: BSK_BT_xTNFa: BioMAP Diversity Plus: BT Assay for Tumor necrosis factor alpha (TNF-alpha) Biomarker Activity (AID 2284230); details: primary human B cells with PBMC
Outline: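 B cells with PBMC in co-culture, dosed and sampled at 24 h; secreted TNF-alpha measured by Luminex xMAP bead assay. Activity fitted in the gain direction against DMSO as negative control and baseline.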

[9] = CCTE_Mundy_HCI_hN2_NOG_NeuriteLength: CCTE's Neurite Outgrowth Assay in human hN2 cells for Neurite Length, Mundy Lab (AID 2284220; active = hit-call score of the fitted dose curve at least 0.9, where 1 is the maximum)
Outline: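 Plate hNP1-derived neurons, then add chemical 2 h later as a 1/10 dilution. Stain with anti-βIII-tubulin then Alexa Fluor-488 secondary, and image automatically to measure neurite length.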

[10] = CCTE_Mundy_HCI_hN2_NOG_NeuronCount: CCTE's Neurite Outgrowth Assay in human hN2 cells for Neuron Count, Mundy Lab (AID 2284221; active = hit-call score of the fitted dose curve at least 0.9, where 1 is the maximum)
Description: CCTE_Mundy_HCI_hN2_NOG is a multiplexed, cell-based-readout assay that uses immature neurons derived from hNP1 neuroprogenitor cells with measurements taken at 50.33 hours after chemical dosing in a microplate: 96-well plate.CCTE_Mundy_HCI_hN2_NOG_NeuronCount is one of four components of the CCTE_Mundy_HCI_hN2_NOG assay. It measures cell viability related to number of neurons using High Content Imaging of fluorescently labelled markers.[…] Using a type of morphology reporter, loss -of-signal activity can be used to understand developmental effects.
Exposure starts 2 hours post-plating by adding 10 ul of the working solution to 90 ul of media in the wells for a 1/10 dilution. Forty-eight hours after chemical treatment cells are fixed by direct addition of 100 ul of warm (37C) Dulbecco's phosphate buffered saline (DPBS) fixative solution containing 8% paraformaldehyde, 8% sucrose, and 0.1% of 3 mg/ml Hoechst 33342 into each well. Primary antibodies are prepared by dilution in Immunocytochemical Staining Buffer (ISB), 10X Dulbecco's PBS, 0.1% Saponin, 5% Bovine Serum Albumin, 0.5% NaN3 (Sodium Azide) and betaIII-tubulin (rabbit anti-betaIII-tubulin, 1:800) followed by Alexa Fluor-488 secondary (1:500) to label neuronal cell bodies and neurites. A Cellomics ArrayScan VTi HCS Reader is used for automated image acquisition and analysis of neurite outgrowth.

Chain of Tumor necrosis factor (Homo sapiens) (P01375 whole entry, looked up): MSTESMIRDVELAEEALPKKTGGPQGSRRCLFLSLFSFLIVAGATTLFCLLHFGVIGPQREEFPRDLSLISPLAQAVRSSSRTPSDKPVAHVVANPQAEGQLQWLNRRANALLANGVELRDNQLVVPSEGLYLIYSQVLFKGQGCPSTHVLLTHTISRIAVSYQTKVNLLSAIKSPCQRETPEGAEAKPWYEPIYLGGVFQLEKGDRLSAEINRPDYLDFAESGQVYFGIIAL

Q: Which results are given for `C=CCC1=C(C)C(OC(=O)C2C(C=C(C)C)C2(C)C)CC1=O` (configuration not stated)?
A: outcome [1]: inactive; outcome [2]: inactive

Q: Which results are given for `COc1cnc(OC)n2nc(NS(=O)(=O)c3c(OCC(F)F)cccc3C(F)(F)F)nc12`?
A: outcome [3]: inactive; outcome [4]: inactive; outcome [5]: inactive; outcome [6]: inactive; outcome [7]: inactive; outcome [8]: inactive

Q: Which AC50 [1] does the source give for `CC(C)(C)c1ccc(CSc2cnn(C(C)(C)C)c(=O)c2Cl)cc1` here?
A: Its AC50 is 0.00118 µM (active).

Q: What about the AC50 [2] of the same compound?
A: The AC50 was 0.00106 µM (active).

Q: Which AC50 [1] does the source give for `COP(=S)(OC)Oc1nc(Cl)c(Cl)cc1Cl` here?
A: Its AC50 is 27.9 µM (active).

Q: What about the outcome [2] of the same compound?
A: Its outcome is “inactive”.

Q: Which results are given for `CN(C)C(=S)SSC(=S)N(C)C`?
A: AC50 [1]: 0.0585 µM (active); AC50 [2]: 0.0783 µM (active)

Q: With `CCOc1cc(Oc2ccc(C(F)(F)F)cc2Cl)ccc1[N+](=O)[O-]` as the compound, how does the AC50 [1] read?
A: Its AC50 is 16.6 µM (active).

Q: And the AC50 [2]?
A: The AC50 was 14.3 µM (active).

Q: Which outcome [1] does the source give for `CCCCNC(=O)n1c(NC(=O)OC)nc2ccccc21` here?
A: Its outcome is “inactive”.

Q: And the outcome [2]?
A: The outcome was “inactive”.

Q: What does the source list for `CO/C=C(/C(=O)OC)c1ccccc1Oc1cc(Oc2ccccc2C#N)ncn1`?
A: AC50 [1]: 4.78 µM (active); AC50 [2]: 5.6 µM (active)

Q: For `C=CC1(C)OC(=O)N(c2cc(Cl)cc(Cl)c2)C1=O` (configuration not stated), which outcome [1] is on record?
A: The outcome was “inactive”.

Q: What about the outcome [2] of the same compound?
A: Its outcome is “inactive”.

Q: Which results are given for `COC(=O)N(OC)c1ccccc1COc1ccn(-c2ccc(Cl)cc2)n1`?
A: AC50 [1]: 0.105 µM (active); AC50 [2]: 0.113 µM (active)

Q: Which results are given for `COP(N)(=O)SC` (configuration not stated)?
A: outcome [9]: inactive; outcome [1]: inactive; outcome [2]: inactive

Q: Which results are given for `CNC(=O)ON=CC(C)(C)SC`?
A: outcome [9]: inactive; outcome [10]: inactive; outcome [1]: inactive; outcome [2]: inactive

Q: For `N#Cc1nn(-c2c(Cl)cc(C(F)(F)F)cc2Cl)c(N)c1S(=O)C(F)(F)F` (configuration not stated), which outcome [1] is on record?
A: Its outcome is “inactive”.

Q: What about the outcome [2] of the same compound?
A: The outcome was “inactive”.

Q: For `Cc1ccc(-c2c(Cl)nc(C#N)n2S(=O)(=O)N(C)C)cc1`, which AC50 [1] is on record?
A: Its AC50 is 80.2 µM (active).

Q: And the AC50 [2]?
A: The AC50 was 87.8 µM (active).

Q: For `CCCCC(CC)COC(=O)c1ccccc1C(=O)OCC(CC)CCCC` (configuration not stated), which outcome [9] is on record?
A: Its outcome is “inactive”.

Q: And the outcome [10]?
A: The outcome was “inactive”.

Q: And the AC50 [1]?
A: Its AC50 is 4.84 µM (active).

Q: What about the AC50 [2] of the same compound?
A: The AC50 was 8.27 µM (active) and 7.64 µM (active).

Q: Which AC50 [1] does the source give for `C=CCC1=C(C)[C@@H](OC(=O)[C@@H]2[C@@H](C=C(C)C)C2(C)C)CC1=O` here?
A: Its AC50 is 23.7 µM (active).

Q: And the AC50 [2]?
A: Its AC50 is 21.8 µM (active).

Q: Which AC50 [1] does the source give for `CCCCOC(=O)c1ccccc1C(=O)OCCCC` here?
A: Its AC50 is 85.8 µM (active).

Q: What about the AC50 [2] of the same compound?
A: Its AC50 is 89.5 µM (active).

Q: For `CCOC(=O)CC(SP(=S)(OC)OC)C(=O)OCC` (configuration not stated), which AC50 [9] is on record?
A: Its AC50 is 34.2 µM (active).

Q: What about the AC50 [10] of the same compound?
A: The AC50 was 33.6 µM (active).

Q: What about the outcome [1] of the same compound?
A: The outcome was “inactive”.

Q: And the outcome [2]?
A: Its outcome is “inactive”.
